Screening results from PubChem BioAssay.
NALP1 yeast inh = blocks the NALP1 inflammasome reconstituted in yeast; inhibition, % at 10 µM; hit rate 0.61% among 280,000; S. cerevisiae NALP1/ASC/caspase-1 growth, X-gal OD620, 72 h; in the data active = inhibition mostly above about 24%, no sharp cut-off; inactive = mostly below about 32%
tim23-1 inh = inhibits growth of tim23-1 mutant yeast; S. cerevisiae tim23-1 growth, BacTiter-Glo luminescence, 24 h; inhibition, % at 20 µM; hit rate 1.3% among 330,000; AID 463212;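 active = growth inhibition of the mutant yeast at or above 50%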;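 also: temperature-sensitive mutant grown at 25 °C; plate controls were DMSO-treated mutant yeast for no effect and medium wells lacking yeast for full effect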
V-ATPase pH = regulators of yeast V-ATPase proton transport; S. cerevisiae, pHLuorin cytosolic pH fluorescence; response, % at 10 µM; hit rate 0.37% among 350,000; AID 504577; in the data active = response mostly above about 7.3%, no sharp cut-off; inactive = mostly below about 5.4%; also: actives read high
tim10-1 inh = growth inhibitors of tim10-1 mutant yeast. S. cerevisiae tim10-1 ts strain growth, BacTiter-Glo, 24 h. inhibition, % at 20 µM. hit rate 2.2% among 330,000. AID 463190;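 active = inhibition of at least 40%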;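 also: mutant grown at 25 °C; 0% = DMSO wells with yeast and 100% = wells holding no yeast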
NALP3 yeast inh = inhibitors of NALP3 inflammasome in yeast | Yeast reconstituted NLRP3/ASC/caspase-1, beta-gal luminescence, 24 h | inhibition, % at 10 µM | hit rate 0.39% among 330,000 | AID 2825;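 active = inhibition of 50% or more; inactive = inhibition below 50%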;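 also: plate controls were induced DMSO wells for no effect and uninduced yeast grown without galactose for full effect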
TIM10 inh = inhibits growth of TIM10 yeast strain; AID 463195; S. cerevisiae TIM10 strain growth, BacTiter-Glo luminescence, 24 h; inhibition, % at 10 µM; hit rate 1.4% among 330,000;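 active = inhibition of 40% or more at the single tested concentration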;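 also: wild-type TIM10 isogenic control strain grown at permissive 25 °C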
tim10-1 conf = confirmation of tim10-1 mutant yeast growth inhibitors. AID 463213. shares compounds with tim10-1 inh. S. cerevisiae tim10-1 ts strain growth, BacTiter-Glo, 24 h. hit rate 56% among 7,400. inhibition, % at 20 µM;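 active = inhibition of yeast growth at or above a set limit in either of two repeat tests at 20 µM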;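 also: tim10-1 mutant grown at permissive 25 °C to find synthetic lethal compounds; 0% = DMSO yeast wells and 100% = medium wells without yeast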
An asterisk follows results filed as active. The list is not random: actives were taken first. Their share in the collection is about 4.2%.

How did CCCC(=O)Nc1sc2c(c1C(=O)Nc1ccccn1)CCCC2 do in these assays?
NALP1 yeast inh: 15; tim23-1 inh: 25; V-ATPase pH: -3; tim10-1 inh: 45*; NALP3 yeast inh: 26; TIM10 inh: 25; tim10-1 conf: 23

What do the screens show for `COc1ccc(CNC(=O)COc2ccc([N+](=O)[O-])cc2)cc1`?
NALP1 yeast inh: 4; tim23-1 inh: 18; V-ATPase pH: 0; tim10-1 inh: 1; NALP3 yeast inh: 11; TIM10 inh: -5

Results for COc1ccc(C(=O)/C=C/c2ccccc2)c(O)c1 ?
NALP1 yeast inh: 3; tim23-1 inh: 34; V-ATPase pH: -2; tim10-1 inh: 49*; NALP3 yeast inh: 20; TIM10 inh: 40; tim10-1 conf: 47*

Results for COC(=O)/C=C/C(=O)Nc1cccc(C(F)(F)F)c1 ?
NALP1 yeast inh: 50; tim23-1 inh: 41; V-ATPase pH: 3; tim10-1 inh: 47*; NALP3 yeast inh: 35; TIM10 inh: 32; tim10-1 conf: 51*

Results for N#CCCN1CCN(C(=S)c2ccc(-c3ccc(Cl)cc3)o2)CC1 ?
NALP1 yeast inh: 4; tim23-1 inh: 32; V-ATPase pH: -2; tim10-1 inh: 45*; NALP3 yeast inh: 6; TIM10 inh: 20; tim10-1 conf: 22

Results for CC(=O)C1=NN(c2ccccc2)C(c2ccc3c(c2)OCO3)N1c1ccc(N2CCOCC2)cc1 (stereo unspecified) ?
NALP1 yeast inh: 35; tim23-1 inh: 17; V-ATPase pH: 0; tim10-1 inh: 11; NALP3 yeast inh: 26; TIM10 inh: 20

Results for Cc1nnc(SCC(=O)NC2CCCCC2)n(N)c1=O ?
NALP1 yeast inh: 0; tim23-1 inh: 14; V-ATPase pH: -1; tim10-1 inh: 9; NALP3 yeast inh: 5; TIM10 inh: -18

How did CC1CCc2nc(/C(C#N)=C/c3cccnc3)sc2C1 (stereo unspecified) do in these assays?
NALP1 yeast inh: 15; tim23-1 inh: 12; tim10-1 inh: 42*; NALP3 yeast inh: 24; TIM10 inh: 27; tim10-1 conf: 30

Results for C/C(=N\NC(=S)NCc1ccccc1)c1ccc(C#N)cc1 ?
NALP1 yeast inh: 24; tim23-1 inh: 3; V-ATPase pH: -2; tim10-1 inh: 5; NALP3 yeast inh: 3; TIM10 inh: 15

How did O=C(Oc1ccc(C(=S)N2CCOCC2)cc1)c1ccc([N+](=O)[O-])cc1[N+](=O)[O-] do in these assays?
NALP1 yeast inh: 8; tim23-1 inh: 35; V-ATPase pH: -1; tim10-1 inh: 35; NALP3 yeast inh: 6; TIM10 inh: 4

How did COc1ccc(OC2CCN(S(=O)(=O)c3ccc(OC)cc3)CC2)cc1 do in these assays?
NALP1 yeast inh: 27; tim23-1 inh: 45; V-ATPase pH: 2; tim10-1 inh: 43*; NALP3 yeast inh: 26; TIM10 inh: 8; tim10-1 conf: 42*

What do the screens show for `CSc1ccc(C2NN=C(c3ccccc3)S2)cc1` (stereo unspecified)?
tim23-1 inh: 8; V-ATPase pH: 4; tim10-1 inh: 6; NALP3 yeast inh: 42; TIM10 inh: 10

How did C=CC[n+]1c(-c2ccc(C)cc2)csc1Nc1c(C)n(C)n(-c2ccccc2)c1=O do in these assays?
NALP1 yeast inh: -3; tim23-1 inh: 39; V-ATPase pH: -3; tim10-1 inh: 41*; NALP3 yeast inh: 17; TIM10 inh: 30; tim10-1 conf: 24

Results for Cc1ccc(C(C)NC(=S)NC2CCCCC2)c(C)c1 (stereo unspecified) ?
NALP1 yeast inh: 12; tim23-1 inh: 17; V-ATPase pH: 3; tim10-1 inh: 41*; NALP3 yeast inh: 22; TIM10 inh: 18; tim10-1 conf: 8

Results for CCOCCCNC(=O)/C(C#N)=C/c1cc(OC)c(O)c([N+](=O)[O-])c1 ?
NALP1 yeast inh: 0; tim23-1 inh: 20; V-ATPase pH: -1; tim10-1 inh: 13; NALP3 yeast inh: -8; TIM10 inh: 23

What do the screens show for `CN(CC(=O)Nc1ccc(Cl)c(C(F)(F)F)c1)C(=O)Cc1c[nH]c2ccccc12`?
tim23-1 inh: -3; V-ATPase pH: -2; tim10-1 inh: 24; NALP3 yeast inh: 27; TIM10 inh: 14

What do the screens show for `COc1ccc(S(=O)(=O)NCC(=O)N(CC(=O)NCc2ccco2)Cc2ccc(F)cc2)cc1`?
NALP1 yeast inh: 1; tim23-1 inh: 5; V-ATPase pH: -1; tim10-1 inh: -14; NALP3 yeast inh: 3; TIM10 inh: 6

How did O=C(/C=C/c1ccccc1[N+](=O)[O-])N1CCOCC1 do in these assays?
NALP1 yeast inh: 3; tim23-1 inh: 0; V-ATPase pH: 0; tim10-1 inh: -2; NALP3 yeast inh: 20; TIM10 inh: 6

How did CCOC(=O)Nc1ccc2nc(Sc3ccc(Cl)cc3)sc2c1 do in these assays?
NALP1 yeast inh: 20; tim23-1 inh: 27; V-ATPase pH: 3; tim10-1 inh: 42*; NALP3 yeast inh: 17; TIM10 inh: 20; tim10-1 conf: 33*

Results for Cc1ccc(S(=O)(=O)Nc2ccc(Cl)cn2)cc1 ?
NALP1 yeast inh: 18; tim23-1 inh: 34; V-ATPase pH: 2; tim10-1 inh: 9; NALP3 yeast inh: 4; TIM10 inh: 2

Results for CC(=O)[C@H]1[C@H](C#N)C[C@H]2[C@@H]3CC=C4C[C@@H](O)CC[C@]4(C)[C@H]3CC[C@@]21C ?
NALP1 yeast inh: 26; tim23-1 inh: 39; V-ATPase pH: 7; tim10-1 inh: 41*; NALP3 yeast inh: 9; TIM10 inh: 36; tim10-1 conf: 34*

How did O=C(CSc1ccc(C(F)(F)F)cn1)Nc1ccccc1 do in these assays?
NALP1 yeast inh: 11; tim23-1 inh: 6; V-ATPase pH: 4; tim10-1 inh: -11; NALP3 yeast inh: 6; TIM10 inh: 2

Results for COc1ccc(CN2C(=O)[C@@H]3Cc4c([nH]c5ccccc45)C(C)(C)N3C2=O)cc1 ?
tim23-1 inh: 43; V-ATPase pH: 4; tim10-1 inh: 44*; NALP3 yeast inh: 9; TIM10 inh: 27; tim10-1 conf: 22

Results for CCN(CC1COc2ccccc2O1)C(=S)Nc1ccc(F)cc1 (stereo unspecified) ?
NALP1 yeast inh: 29; tim23-1 inh: 47; V-ATPase pH: 4; tim10-1 inh: 45*; NALP3 yeast inh: 27; TIM10 inh: 32; tim10-1 conf: 30

Results for COc1ccc(CSCC(=O)Nc2ccc(S(=O)(=O)N3CCCCCC3)cc2)cc1 ?
NALP1 yeast inh: 43; tim23-1 inh: 39; V-ATPase pH: 2; tim10-1 inh: 42*; NALP3 yeast inh: 15; TIM10 inh: 24; tim10-1 conf: 29

How did CCOc1ccc(C(=O)O/N=C(\N)c2ccc([N+](=O)[O-])cc2)cc1OCC do in these assays?
NALP1 yeast inh: 31; tim23-1 inh: 13; V-ATPase pH: 3; tim10-1 inh: 28; NALP3 yeast inh: 11; TIM10 inh: 2
